Reference: PubChem BioAssay (NCI)
Values joined by “and” are separate entries in the source; they are usually repeats but may differ in a detail not shown here. Equal values may be shown once. The panel holds about 83,000 compounds, 20% with a hit somewhere; the sample as a whole holds those more often.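 Plates (96-well) were seeded with cells, treated with compound at one concentration, and incubated for 48 hours before percent growth was determined.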 A number with no mark means an inactive call. Active and inactive are the calls of the source. How the source made its calls: active means growth percent below 10; inactive means the rest.

What was measured:
Assay in all cases: NCI-60 one-dose screen, 48 h (100 = growth as untreated, 0 = no growth, -100 = all killed)
HCT-15 colon = conditions: 10 µM unless noted
HT29 colon = conditions: 10 µM unless noted
SNB-75 CNS = conditions: 10 µM unless noted
SNB-19 CNS = conditions: 10 µM unless noted
U251 CNS = conditions: 10 µM unless noted
PC-3 prostate = conditions: 10 µM unless noted
UACC-62 melanoma = system: UACC-62 melanoma
LOX IMVI melanoma = conditions: 10 µM
SK-MEL-28 melanoma = conditions: 10 µM unless noted
SK-MEL-2 melanoma = conditions: 10 µM unless noted
EKVX NSCLC = conditions: 10 µM unless noted
SN12C renal = conditions: 10 µM unless noted
UO-31 renal = conditions: 10 µM unless noted
TK-10 renal = system: TK-10 renal
ACHN renal = conditions: 10 µM unless noted
CAKI-1 renal = conditions: 10 µM unless noted
A498 renal = conditions: 10 µM unless noted
SK-MEL-5 melanoma = conditions: 10 µM unless noted
CCRF-CEM leukemia = conditions: 10 µM unless noted
MOLT-4 leukemia = conditions: 10 µM unless noted

`CCOC(=O)/C(C)=C\c1ccc(OC)c(OC)c1` showed a growth (HCT-15 colon) of 101%, a growth (HT29 colon) of 106% and a growth (SNB-75 CNS) of 92.9%. The growth (SNB-19 CNS) was 107%, the growth (U251 CNS) was 94% and the growth (PC-3 prostate) was 97.5%. For the same molecule, the growth (UACC-62 melanoma; 10 µM unless noted) was 101%, the growth (LOX IMVI melanoma) was 98% and the growth (SK-MEL-28 melanoma) was 108%. For the same molecule, the growth (SK-MEL-2 melanoma) was 112%, the growth (EKVX NSCLC) was 102% and the growth (SN12C renal) was 104%. The growth (UO-31 renal) was 95.1%, the growth (TK-10 renal; 10 µM unless noted) was 104% and the growth (ACHN renal) was 103%. For the same molecule, the growth (CAKI-1 renal) was 96.1% and the growth (A498 renal) was 95.7%.

In the case of `CC1CC2C3CCC4=CC(=O)CCC4(C)C3CCC2(C)C1(O)C(=O)CO` (stereo not drawn), the growth (HCT-15 colon) is reported as 106%, the growth (HT29 colon) is reported as 97.4% and the growth (SNB-75 CNS) is reported as 110%. The growth (SNB-19 CNS) was 110%, the growth (U251 CNS) was 108% and the growth (PC-3 prostate) was 93.9%. The growth (SK-MEL-5 melanoma) was 104%, the growth (SK-MEL-28 melanoma) was 109% and the growth (SK-MEL-2 melanoma) was 99.2%. It also gave a growth (EKVX NSCLC) of 99.4%, a growth (SN12C renal) of 102% and a growth (UO-31 renal) of 92.2%. For the same molecule, the growth (TK-10 renal; 10 µM unless noted) was 117%, the growth (ACHN renal) was 124% and the growth (A498 renal) was 73%. The growth (CCRF-CEM leukemia) was 90.6% and the growth (MOLT-4 leukemia) was 71.9%.

For `CCOc1ccc(C(=O)O)cc1`, the growth (HCT-15 colon) was 95.7%, the growth (HT29 colon) was 103% and the growth (SNB-75 CNS) was 89.2%. For the same molecule, the growth (SNB-19 CNS) was 112%, the growth (U251 CNS) was 103% and the growth (PC-3 prostate) was 91.2%. It also gave a growth (UACC-62 melanoma; 10 µM unless noted) of 104%, a growth (LOX IMVI melanoma) of 98.7% and a growth (SK-MEL-28 melanoma) of 105%. It also gave a growth (SK-MEL-2 melanoma) of 109%, a growth (EKVX NSCLC) of 99.6% and a growth (SN12C renal) of 113%. The growth (UO-31 renal) was 102%, the growth (TK-10 renal; 10 µM unless noted) was 99.6% and the growth (ACHN renal) was 109%. It also gave a growth (CAKI-1 renal) of 97.9%, a growth (A498 renal) of 84.7% and a growth (CCRF-CEM leukemia) of 105%. The growth (MOLT-4 leukemia) was 116%.

`Nc1cc(F)ccc1[N+](=O)[O-]` was tested, and the growth (HCT-15 colon) was 102%, the growth (HT29 colon) was 109% and the growth (SNB-75 CNS) was 85.9%. For the same molecule, the growth (SNB-19 CNS) was 102%, the growth (U251 CNS) was 106% and the growth (PC-3 prostate) was 87.5%. For the same molecule, the growth (UACC-62 melanoma; 10 µM unless noted) was 101%, the growth (LOX IMVI melanoma) was 100% and the growth (SK-MEL-28 melanoma) was 104%. It also gave a growth (SK-MEL-2 melanoma) of 114%, a growth (EKVX NSCLC) of 100% and a growth (SN12C renal) of 98.6%. For the same molecule, the growth (TK-10 renal; 10 µM unless noted) was 104%, the growth (ACHN renal) was 104% and the growth (CAKI-1 renal) was 92.2%. For the same molecule, the growth (A498 renal) was 102% and the growth (MOLT-4 leukemia) was 109%.

For `CCNC(=O)Oc1ccc[nH]c1=O`, the growth (HCT-15 colon) was 97.9%, the growth (HT29 colon) was 109% and the growth (SNB-75 CNS) was 85.3%. The growth (SNB-19 CNS) was 98.8%, the growth (U251 CNS) was 104% and the growth (SK-MEL-5 melanoma) was 95.2%. For the same molecule, the growth (UACC-62 melanoma; 10 µM unless noted) was 96.1%, the growth (LOX IMVI melanoma) was 99.1% and the growth (SK-MEL-28 melanoma) was 125%. The growth (SK-MEL-2 melanoma) was 107%, the growth (EKVX NSCLC) was 103% and the growth (SN12C renal) was 104%. For the same molecule, the growth (UO-31 renal) was 86.6%, the growth (TK-10 renal; 10 µM unless noted) was 110% and the growth (ACHN renal) was 100%. It also gave a growth (CAKI-1 renal) of 95.1%, a growth (A498 renal) of 116% and a growth (CCRF-CEM leukemia) of 99%.

In the case of `C=CC(C)(C)n1cc(C2=C(O)C(=O)C(c3cn(C(C)(C)C=C)c4ccccc34)=C(O)C2=O)c2ccccc21`, the growth (HCT-15 colon) is reported as 84.2%, the growth (HT29 colon) is reported as 99.3% and the growth (SNB-75 CNS) is reported as 67.8%. It also gave a growth (SNB-19 CNS) of 80.2%, a growth (U251 CNS) of 82.6% and a growth (PC-3 prostate) of 80.8%. For the same molecule, the growth (UACC-62 melanoma; 10 µM) was 100%, the growth (UACC-62 melanoma; 100 µM) was -85.8% (active) and -96.5% (active) and the growth (LOX IMVI melanoma) was 97.2%. It also gave a growth (SK-MEL-2 melanoma) of 95.9%, a growth (EKVX NSCLC) of 87.2% and a growth (SN12C renal) of 101%. For the same molecule, the growth (UO-31 renal) was 74.1%, the growth (TK-10 renal; 10 µM) was 92.7% and the growth (TK-10 renal; 100 µM) was -99.2% (active) and -100% (active). It also gave a growth (ACHN renal) of 94.4%, a growth (CAKI-1 renal) of 89.7% and a growth (CCRF-CEM leukemia) of 78.5%. It also gave a growth (MOLT-4 leukemia) of 88.7%.

`Cc1ccc2[nH]c3ccccc3c2c1` was tested, and the growth (HCT-15 colon) was 79.6%, the growth (HT29 colon) was 102% and the growth (SNB-75 CNS) was 98.4%. For the same molecule, the growth (SNB-19 CNS) was 105%, the growth (U251 CNS) was 96.2% and the growth (PC-3 prostate) was 89.1%. For the same molecule, the growth (UACC-62 melanoma; 10 µM unless noted) was 98.4%, the growth (LOX IMVI melanoma) was 97% and the growth (SK-MEL-28 melanoma) was 111%. The growth (SK-MEL-2 melanoma) was 109%, the growth (EKVX NSCLC) was 108% and the growth (SN12C renal) was 109%. For the same molecule, the growth (UO-31 renal) was 91.3%, the growth (TK-10 renal; 10 µM unless noted) was 106% and the growth (ACHN renal) was 110%. For the same molecule, the growth (CAKI-1 renal) was 97.3%, the growth (A498 renal) was 82.5% and the growth (CCRF-CEM leukemia) was 92.8%. For the same molecule, the growth (MOLT-4 leukemia) was 94.4%.

For `OCCNc1ccccc1`, the growth (HCT-15 colon) was 105%, the growth (HT29 colon) was 104% and the growth (SNB-75 CNS) was 91.3%. For the same molecule, the growth (SNB-19 CNS) was 116%, the growth (U251 CNS) was 97.6% and the growth (PC-3 prostate) was 95.7%. The growth (UACC-62 melanoma; 10 µM unless noted) was 109%, the growth (LOX IMVI melanoma) was 94.3% and the growth (SK-MEL-28 melanoma) was 107%. The growth (SK-MEL-2 melanoma) was 103%, the growth (EKVX NSCLC) was 111% and the growth (SN12C renal) was 108%. The growth (UO-31 renal) was 90.9%, the growth (TK-10 renal; 10 µM unless noted) was 101% and the growth (ACHN renal) was 108%. For the same molecule, the growth (CAKI-1 renal) was 96.7%, the growth (A498 renal) was 99.1% and the growth (CCRF-CEM leukemia) was 105%. The growth (MOLT-4 leukemia) was 101%.

`C(=C\c1ccncc1)/c1ccncc1` was tested, and the growth (HCT-15 colon) was 96.3%, the growth (HT29 colon) was 99% and the growth (SNB-75 CNS) was 89.6%. For the same molecule, the growth (SNB-19 CNS) was 94.5%, the growth (U251 CNS) was 97.1% and the growth (SK-MEL-5 melanoma) was 101%. For the same molecule, the growth (UACC-62 melanoma; 10 µM unless noted) was 90.1%, the growth (LOX IMVI melanoma) was 94.2% and the growth (SK-MEL-28 melanoma) was 104%. For the same molecule, the growth (SK-MEL-2 melanoma) was 88.2%, the growth (EKVX NSCLC) was 105% and the growth (SN12C renal) was 101%. For the same molecule, the growth (UO-31 renal) was 84.7%, the growth (TK-10 renal; 10 µM unless noted) was 102% and the growth (ACHN renal) was 98.9%. For the same molecule, the growth (CAKI-1 renal) was 129%, the growth (A498 renal) was 120% and the growth (CCRF-CEM leukemia) was 101%.
